Screens as filed in PubChem.
Platelet DG rel: inhibitors of platelet dense granule secretion, primary screen, cell-based, MLPCN, human platelets; AID 1663, 2009; human platelet-rich plasma, SFLLRN dense granule ATP release, luminescence; inhibition, %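 (compounds screened at 7.5 µM in platelet-rich plasma)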; 300,000 compounds, 0.22% hits;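 active means mean replicate score, as percent of positive control, at or above 50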
AI-2 QS mod: Vibrio harveyi AI-2 quorum sensing modulators, primary screen, JMH597 strain, luminescence/OD600 ratio; activity change, % at 7.5 µM; AID 2094, 2009; Vibrio harveyi JMH597 AI-2 luminescence/OD600 ratio, 9 h; stronger effect = lower value; strain lacks LuxN and CqsS sensors; 0 = neutral-control median; 300,000 compounds, 0.4% hits; in the data active means activity change below about -75%, passing the limit was not always enough;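 further: luminescence divided by OD600 gain over 9 h not by final OD600 alone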
HIF activator: HIF pathway transcriptional activators, primary screen, cell-based, U2OS HRE-luciferase, luminescence. 300,000 compounds, 0.32% hits. U2OS HRE-luciferase reporter; normalized: DMSO 0%, desferrioxamine 100%. AID 1910, 2009. activation, % at 7.5 µM (by protocol);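 active means mean activation of at least 10% of the iron chelator positive control signal, with at least half of replicates also reaching 10%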
VLA-4 inh: inhibition in human VLA-4 binding assay, primary screen, VLA-4 allosteric modulator project, MLPCN library, flow cytometry, VLA-4 expressing cells; Integrin alpha-4 (Homo sapiens), P13612; ligand binding flow cytometry; inhibition, % (about 7 µM as worked out from the volumes in the protocol); 330,000 compounds, 0.2% hits; AID 2557, 2010; in the data active means inhibition above about 50%
CHT PAM: CHT positive allosteric modulators, primary screen, cell-based, membrane potential dye, choline EC20. High affinity choline transporter 1 (Homo sapiens), Q9GZV3. CHT-expressing cells; stronger effect = higher value; LV-AA mutant CHT in HEK293 cells. B-score at 10 µM. 310,000 compounds, 0.49% hits. AID 488977, 2010;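 active means initial fluorescence not abnormally high and integrated response B-score, plate-corrected, over 3 SD above library mean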
Target sequence (Q9GZV3 whole entry, looked up): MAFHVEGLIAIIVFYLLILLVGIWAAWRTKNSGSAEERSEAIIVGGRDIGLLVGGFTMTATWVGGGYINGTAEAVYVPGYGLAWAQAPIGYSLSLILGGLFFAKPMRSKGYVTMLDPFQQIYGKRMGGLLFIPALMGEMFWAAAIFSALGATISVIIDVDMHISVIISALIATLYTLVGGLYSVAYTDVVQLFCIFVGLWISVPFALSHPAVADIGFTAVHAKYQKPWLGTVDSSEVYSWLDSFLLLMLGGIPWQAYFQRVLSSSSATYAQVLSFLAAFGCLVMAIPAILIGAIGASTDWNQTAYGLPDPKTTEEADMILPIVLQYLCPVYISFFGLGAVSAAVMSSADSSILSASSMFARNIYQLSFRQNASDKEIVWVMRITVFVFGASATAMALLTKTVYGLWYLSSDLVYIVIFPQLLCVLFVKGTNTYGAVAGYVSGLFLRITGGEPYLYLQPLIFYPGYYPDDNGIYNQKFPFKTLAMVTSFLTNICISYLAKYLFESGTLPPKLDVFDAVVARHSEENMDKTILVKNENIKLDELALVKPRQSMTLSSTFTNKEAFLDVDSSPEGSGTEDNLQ
CHT inh: inhibitors of human choline transporter CHT. High affinity choline transporter 1 (Homo sapiens), Q9GZV3. CHT-expressing cells, membrane potential dye, choline response; stronger effect = lower value. B-score at 10 µM. 310,000 compounds, 0.86% hits. AID 488975, 2010;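 active means B-score over 3 SD under the library average, and starting fluorescence ratio not unusually high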;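 further: choline stimulus applied at its EC90 after an EC20 pre-addition; B-score computed on integrated fluorescence ratio after choline addition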
CHT act confirm: CHT activators, confirmation, cell-based, membrane potential dye, duplicate. shares compounds with CHT PAM. CHT-expressing cells, membrane potential dye fluorescence (FDSS); % of choline EC20–EC90 response window; HEK293 expressing CHT LV-AA mutant; choline added at its EC20. 2,500 compounds, 91% hits. AID 504833, 2011. activation, % at 10 µM;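 active means primary screen active, with duplicate mean activation above negative control mean plus 3 SD, cut at about 11% in these data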
HEK293 MP dye: membrane potential response in parental HEK293 cells, counter-screen for CHT activator project, cell-based, membrane potential dye; membrane potential dye fluorescence (FDSS); measured after EC20 choline addition; 2,500 compounds, 62% hits; AID 623908, 2012; shares compounds with CHT PAM; ratio readout change at 10 µM, hits read low;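 active means duplicate-averaged ratio beyond 3 SD from buffer wells, up or down, though filed actives are nearly all decreases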
Starred values were filed as active, the others as inactive; i = inactive; / = not tested or not shown. Sampled rows, rich in hits. Any-hit rate of the full collection: about 2.2%.

SMILES	Platelet DG rel	AI-2 QS mod	HIF activator	VLA-4 inh	CHT PAM	CHT inh	CHT act confirm	HEK293 MP dye
CCC(C)(C)n1nnnc1C(c1ccncc1)N1CCN(c2cccc(OC)c2)CC1 (stereo not drawn)	-7	-6	-1	7	i	i	/	/
Cc1cc(=O)n2nc(-c3ccc(C(F)(F)F)cc3)sc2n1	-6	0	2	6	6.8*	i	42*	-35*
CCc1cc(C(=O)Cc2nc3ccccc3[nH]2)c(O)cc1O	-1	8	7	6	i	i	/	/
Cc1cc(OCC(=O)NCCCn2ccnc2)c2c(C)c(C)c(=O)oc2c1	-21	15	4	-8	i	i	41*	-64*
Cc1c(C(=O)N/N=C/c2cccnc2)sc(N)c1C#N	10	6	2	28	i	i	/	/
Cc1cc(OCC(=O)NCCN2CCOCC2)c2c(C)c(C)c(=O)oc2c1	13	11	0	5	i	i	56*	-54*
CN(C)CCN(Cc1cc2cc3c(cc2nc1Cl)OCO3)C(=O)c1ccco1	-3	12	0	-5	6.8*	i	55*	-56*
COc1ccc(C(=O)c2c(N)sc3c2CCN(C)C3)cc1	-2	14	-1	7	8.3*	i	41*	-53*
COc1cc(/C=N/Nc2nncc3ccccc23)cc(OC)c1OC	11	24	6	-3	7.6*	i	40*	-48*
Cc1cc(=O)[nH]c(SCC(=O)N2CCCC(C)C2)n1 (stereo not drawn)	-5	-2	-3	-1	i	i	/	/
CC(=NCCCn1ccnc1)c1c(C)[nH]n(-c2ccc([N+](=O)[O-])cc2)c1=O	-1	24	0	9	7.8*	i	49*	-44*
Cc1cccc(CS(=O)(=O)c2ncc(Cl)c(C(=O)Nc3nnc(C(C)C)s3)n2)c1	-13	9	-1	15	i	i	/	/
O=S(=O)(Nc1ccc2c(c1)OCO2)c1ccc(Cl)cc1F	/	/	/	-10	/	/	/	/
O=C1Nc2ccc(F)cc2C12Nc1ccccc1-c1nnc(SCc3ccccc3)nc1O2 (stereo not drawn)	-12	21	0	22	i	i	/	/
Cn1cc(C(=O)N2CCCCCC2)c(=O)c2cc(S(=O)(=O)N3CCCCC3)ccc21	1	20	0	15	i	i	/	/
Cc1cc(NS(=O)(=O)c2ccc(NC(=O)C(C(C)C)N3C(=O)c4ccccc4C3=O)cc2)nc(C)n1 (stereo not drawn)	-3	4	0	-7	i	i	/	/
O=C1c2cc([N+](=O)[O-])ccc2-c2ncccc21	-7	34	-1	12	7*	i	63*	-41*
Cc1c(OC(C)C(=O)NC2CC(C)(C)NC(C)(C)C2)ccc2c3c(c(=O)oc12)CCC3 (stereo not drawn)	1	14	0	16	6.7*	i	43*	-52*
Nc1c2c(nc3c1CCC3)CCCC2	-1	9	0	10	12*	i	44*	-70*
O=C(NC1CC1)c1cccc(NC(=O)c2cn3ccccc3n2)c1	/	/	/	-2	/	/	/	/
CC(CCc1ccccc1)NC(=O)/C=C/c1ccc(Cl)cc1 (stereo not drawn)	-2	27	-1	4	i	i	6	i
CS(=O)(=O)Nc1cccc(C2=NN(S(=O)(=O)c3ccccc3)C(c3ccco3)C2)c1 (stereo not drawn)	7	23	-1	3	i	i	26*	i
COc1cc2c(cc1OC)-c1cc3ccc(OC)c(OC)c3c[n+]1CC2	/	/	/	5	i	i	36*	-24*
CC(OC(=O)C1CC2CCCC(C1)C2=O)C(=O)Nc1cccc([N+](=O)[O-])c1 (stereo not drawn)	/	/	/	2	/	/	/	/
COc1ccc(Cl)cc1C(Nc1cccnc1)c1ccc2cccnc2c1O (stereo not drawn)	-4	-82*	8	12	i	i	19*	i
SMILES	Platelet DG rel	AI-2 QS mod	HIF activator	VLA-4 inh	CHT PAM	CHT inh	CHT act confirm	HEK293 MP dye
Cc1ccc(-n2cc(CNCCCn3ccnc3C)c(-c3ccc(F)cc3)n2)cc1	-3	33	0	22	i	i	32*	-32*
O=C(CSc1nnc(-c2ccccc2F)o1)NC(=O)Cc1ccccc1	/	/	/	4	/	/	/	/
Cn1c(=O)c2c(nc(N3CCOCC3)n2CCSc2ncccn2)n(C)c1=O	3	40	0	-9	8.6*	i	75*	-79*
CCN(CC(=O)Nc1ccc(NC(C)=O)cc1)C(=O)CN1C(=O)C2CCCCC2C1=O (stereo not drawn)	/	/	/	8	/	/	/	/
Cc1cc(C)n(-c2ccc(C(=O)Nc3ccc(C)c(S(=O)(=O)N4CCOCC4)c3)cc2)n1	2	13	0	1	i	i	/	/
CCOC(=O)c1ccc(NC(=O)CSc2nncn2-c2cccnc2)cc1	17	17	0	5	i	i	/	/
COc1ccc(F)cc1C(=O)C1CCCN(Cc2cccn2-c2ccccn2)C1 (stereo not drawn)	2	30	0	6	16*	i	58*	i
CC(=O)c1c(C)nc2sc3c(=N)n(N)cnc3c2c1-c1ccc(Cl)cc1	7	25	1	3	6.7*	i	50*	-40*
NS(=O)(=O)c1ccc(NC(=O)COC(=O)c2ncc(Cl)c(Cl)c2Cl)cc1	/	/	/	1	/	/	/	/
Cc1nc(NC2=NCN(CCCN3CCOCC3)CN2)nc2c(C)cccc12	/	/	/	1	i	i	48*	-56*
CCCCCCCCCCOC(=O)Cn1c(COc2ccccc2C)[n+](C)c2ccccc21	-3	208	0	14	14*	i	5	-46*
Cc1c(C)n(CCN(C)C)c2ncnc(NCc3ccccc3)c12	-6	19	-3	-4	i	i	46*	-48*
CCCn1c(C)cc(=O)c2cc(NC(=O)c3cnccn3)ccc21	/	9	0	-8	i	i	41*	-80*
CC(C)(C)c1ccc(C(=O)Nc2cccnc2)cc1	8	/	1	-14	i	i	/	/
NCCCCCC(=O)Nc1ccncc1	-2	1	-1	1	i	i	18*	-35*
